# Shown are actives, neighbours in structure and some others; about 21% of the full set was active somewhere.
# HCV inhibitor – blocks hepatitis C virus; Huh7.5.1 HCVcc-Cre infection, luciferase reporter, 44 h; hit rate 3.4% among 340,000; Potency, µM (series often up to 41.8 µM), for the others: at the top dose activity change, negative = inhibition, actives largely listed as inhibitors; further: potency means the concentration at half of the fitted maximal effect; on the % scale 0 is the no-effect control and ±100 the full control effect
#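 Luciferase read-out (15 sec integration) after a 15 min room-temperature substrate step quantifies HCVcc-Cre infection. Cells, 1,000 per well, had compound added 4 h post-plating, then virus at ~0.5 moi, and were cultured 44 h.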
# Pf growth 96h – P. falciparum growth inhibition at 96 hour, primary screen for plastid delayed-death inhibitors; P. falciparum luciferase reporter growth, 96 h; Potency, µM (titrated, usually from 28.7 µM), inactives show at the top dose activity change, negative = inhibition, actives largely listed as inhibitors; hit rate 6.9% among 320,000; AID 504834; further: potency means the concentration at half of the fitted maximal effect; on the % scale 0 is the no-effect control and ±100 the full control effect
#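 Compounds incubated with erythrocytes infected by luciferase-expressing P. falciparum (2% hematocrit, 0.05% parasitemia final) for 96 hours, 37 C in 5% CO2. Growth inhibition scored as decreased luciferase luminescence.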
# Shiga inhibitor – Shiga toxin inhibition; hit rate 9.2% among 290,000; Vero cells, Shiga toxin protein synthesis inhibition reporter; inhibition, % at 38.7 µM; in the data active means inhibition mostly above about 28%, no sharp cut-off; inactive means mostly below about 43%; further: 0% is about no effect
# Pf growth 48h – P. falciparum growth inhibition at 48 hours (one generation); P. falciparum luciferase growth in erythrocytes, 48 h; Potency, µM (titrated, usually from 28.7 µM), for inactives: at the top dose activity change, negative = inhibition, hits mostly inhibitors; hit rate 5.9% among 310,000; AID 504832; further: potency means the concentration at half of the fitted maximal effect; on the % scale 0 is the no-effect control and ±100 the full control effect
#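 In quantitative HTS format, infected erythrocytes bearing luciferase-reporter parasites were treated for a single generation at 37 C. Luminescence after adding detection reagent served as the growth measure.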
# HCMV antiviral – blocks human cytomegalovirus replication. HFF cells, HCMV-luciferase reporter, 72 h; active compounds read low. activity change, negative = inhibition, % at 57.5 µM. hit rate 4.5% among 410,000; in the data active means activity change below about -60%; inconclusive means no clear call, values can overlap the other calls; inactive means above about -39%; further: on the % scale 0 is the no-effect control and ±100 the full control effect
#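 Screen run at 2 compound doses on HFFs infected with reporter HCMV, MOI 1 PFU/cell. Luciferase activity from cell lysates at 72 h post infection gave inhibition relative to buffer-only and Salinomycin wells.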
# CHX counter – counter-screen hit for Shiga toxin inhibitors, cycloheximide. cell reporter, cycloheximide protein synthesis inhibition counterscreen. max response, %. hit rate 12% among 300,000. AID 2314; in the data active means max response mostly above about 13%, no sharp cut-off; inactive means mostly below about 14%; further: read at 38.3 µM for the half of the compounds with a filed dose; 0% is about no effect
# * = called active by the depositor; ? = inconclusive; / = no result shown; [ ] = remark or other dose. Unless noted, the call rests on the fitted dose curve; in most records, active means well fitted inhibition curve with a large enough effect; inconclusive means small, poorly fitted or top-dose-only effect, or another doubt; inactive means no such curve, though single readings can be large or run the other way.
SMILES,HCV inhibitor,Pf growth 96h,Shiga inhibitor,Pf growth 48h,HCMV antiviral,CHX counter
Cc1cccc(N2CCN(C(=O)CN3C(=O)NC(C)(C)C3=O)CC2)c1C,3%,36%,74*,63%,8,31*
CCOc1c(Br)ccc2c1sc1nc[nH]c(=O)c12,-7%,9.3µM*,-15,-2%,-23,-8
CC12CCC=CC1C(c1cccc(Br)c1)N(Cc1ccccc1)C2=O (centres undefined),/,/,-5,/,/,-2
CC(C)C(C(=O)Nc1ccc2c(c1)OCCO2)N1C(=O)c2ccccc2C1=O (centres undefined),7%,27%,-9,7%,4,1
O=C(Nc1ccc(NC(=O)c2ccccc2Cl)cc1)c1cccnc1,-12%,0%,14,?,19,1
CCCCCCn1ccc(=N)cc1,0.79µM*,0.47µM*,-9,3.3µM*,-80*,7
Nc1ccc2oc(CCc3ccccc3)nc2c1,-27%,44%,167*,73%,/,48*
CC(C)c1ccc(OCC(=O)NC2=NCCS2)cc1,3%,-25%,98*,344%,11,69*
Cc1cccc(NC(=O)/C(=C\c2cccs2)NC(=O)c2ccccc2)c1,7%,239%,18,?,/,14
CC(=O)c1ccc(Nc2nc(C)cc(C)n2)cc1,9%,?,95,107%,46,28*
Cc1cc(C)c(C(=O)COC(=O)Cn2c(C)csc2=O)cc1C,/,23%,44*,10%,-2,24*
O=C(CN1CCCCC1)Nc1cccc(Oc2ccccc2)c1,-4%,?,-3,/,14,20
O=S(=O)(Nc1ccc2nc(-c3ccc(Br)o3)[nH]c2c1)c1ccccc1,/,?,64,86%,/,40*
C/C(N)=C(/C#N)C(=O)CSc1nc2scc(-c3ccc(F)cc3)c2c(=O)n1C,?,?,-7,0%,3,3
COC(c1ccccc1)c1nnc(CCC(=O)NCCc2ccc(Cl)cc2)o1 (centres undefined),6%,-22%,3,28%,-36,1
O=C(Nc1cccc(Cl)c1N1CCCC1)c1cc2ccccc2o1,-4%,1.3µM*,29*,-2%,59,28*
CCc1ccc(NC(=O)CSc2nc3c(c(=O)n(C)c(=O)n3C)n2C)cc1,-6%[8.37 µM],10µM*,-6,-3%,0,-4
Cc1ccccc1NC(=S)NC(C)C(c1cccs1)N1CCOCC1 (centres undefined),5%[8.37 µM],?,6,?,4,-1
Cc1oc2ccc(OCc3ccccc3Cl)cc2c1C(=O)O,20%,?,-3,24%,0,-1
O=c1c2ccccc2nnn1COc1cccc2ccccc12,-15%,183%,143*,341%,71,45*
Cn1ccnc1C(=O)c1ccc(N)cc1,3%,36%,4,15%,14,-3
CCOC(=O)c1c(C)n(-c2ccc(OC)cc2)c2ccc(O)c(CN(C)C)c12,?,7.4µM*,-7,?,?,-4
O=C(NCCCN1CCCCC1)C1CCN(S(=O)(=O)N2CCC3(CC2)OCCO3)CC1,20%,?,1,35%,-6,-3
CCOC(=O)c1c(NC(C)=O)sc2c(OCC(O)CN(CC)CC)c(Br)ccc12 (centres undefined),5.6µM*,7.4µM*,-28,-21%,-101*,-25
CC1CN=C(c2cc(Cl)c(N)c(Cl)c2)c2c3ccccc3nn21 (centres undefined),/,/,/,/,79,/
SMILES,HCV inhibitor,Pf growth 96h,Shiga inhibitor,Pf growth 48h,HCMV antiviral,CHX counter
Cc1ccc2nc(CCc3nc4ccc(C)cc4o3)oc2c1,2%,/,16,-5%,-6,5
O=C(COC(=O)CCC(=O)c1ccc(F)cc1)Nc1ccc(Cl)cn1,28%,/,/,/,-13,/
CC(=O)c1ccc(OCCCC(=O)OCc2nnc(-c3ccc(Cl)cc3)o2)cc1,0%,0%,-9,-9%,3,1
CCCCN(CC)C(=O)CCNS(=O)(=O)c1ccc2c(c1)c(=O)n(C)c(=O)n2C,/,/,/,/,-8,/
Cc1ccc(S(=O)(=O)N(C)C)cc1NC(=O)COC(=O)C1CCN(S(=O)(=O)c2cccs2)CC1,4%,28%,/,-14%,-10,/
CCCCCc1cc(=O)oc2c(C(CCN(CC)CC)c3ccc(OC)cc3)c(OC)cc(OC)c12 (centres undefined),?,1.9µM*,-23,3.3µM*,-81*,-8
O=C(CN1CCC(O)(c2cccc(F)c2)CC1)NCCc1c[nH]c2ccccc12,-21%,-96%,-3,?,0,-2

# Screening data (PubChem)
